Compound activity from PubChem.
NIH3T3 tox: cytotoxic compounds in NIH 3T3 cells; Potency, µM (series often up to 96.7 µM), for inactives: at the highest dose activity change, negative = cytotoxicity, most hits filed as inhibitors; NIH 3T3 viability, CellTiter-Glo ATP luminescence, 48-72 h; hit rate 4.3% among 94,000; further: on the % scale 0 is the no-effect control and ±100 the full control effect; nearly all actives have a fitted effect of over 55% in size
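ATP-dependent luminescence (CellTiter-Glo) served as the viability signal for NIH 3T3 cells treated with compound for 48 or 72 hr at 37 °C.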
HEK cytotox: kills HEK 293 cells; HEK 293 viability, ATP luminescence (CellTiter-Glo), 48-72 h; Potency, µM (titrated, usually from 115 µM), for the others: at the highest dose activity change, negative = cytotoxicity, usual class: inhibitors; hit rate 6.6% among 94,000; further: on the % scale 0 is the no-effect control and ±100 the full control effect; nearly all actives have a fitted effect of over 60% in size
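CellTiter-Glo luminescence (cellular ATP) was read after 48 or 72 hr of compound exposure at 37 degree Celsius. Cells were HEK 293 plated at 250 cells/well.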
NPR1 antag: antagonists of human natriuretic peptide receptor Npr1; P16066; HEK293 hNpr1 GloSensor cGMP, ANP-stimulated luminescence; Potency, µM (doses to about 46.3 µM), for inactives: at the highest dose activity change, negative = inhibition, most hits filed as inhibitors; hit rate 1.6% among 76,000; AID 1347048; calls by dose curve; further: on the % scale 0 is the no-effect control and ±100 the full control effect; nearly all actives have a fitted effect of over 60% in size
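Compound pre-incubated 30 min at room temperature on GloSensor-loaded HEK293 cells stably carrying hNpr1 and the pGS-40F cGMP biosensor. Stimulation uses hNppA at 0.1 nM final; luminescence is taken at baseline and 20 min post-agonist.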
Luciferase inh: Photinus pyralis luciferase inhibition; purified P. pyralis luciferase, luminescence, biochemical; Potency, µM (titrated, usually from 115 µM), actives largely listed as inhibitors; hit rate 2.5% among 76,000; further: on the % scale 0 is the no-effect control and ±100 the full control effect; nearly all actives have a fitted effect of over 65% in size
Target sequence (P08659 whole entry, looked up): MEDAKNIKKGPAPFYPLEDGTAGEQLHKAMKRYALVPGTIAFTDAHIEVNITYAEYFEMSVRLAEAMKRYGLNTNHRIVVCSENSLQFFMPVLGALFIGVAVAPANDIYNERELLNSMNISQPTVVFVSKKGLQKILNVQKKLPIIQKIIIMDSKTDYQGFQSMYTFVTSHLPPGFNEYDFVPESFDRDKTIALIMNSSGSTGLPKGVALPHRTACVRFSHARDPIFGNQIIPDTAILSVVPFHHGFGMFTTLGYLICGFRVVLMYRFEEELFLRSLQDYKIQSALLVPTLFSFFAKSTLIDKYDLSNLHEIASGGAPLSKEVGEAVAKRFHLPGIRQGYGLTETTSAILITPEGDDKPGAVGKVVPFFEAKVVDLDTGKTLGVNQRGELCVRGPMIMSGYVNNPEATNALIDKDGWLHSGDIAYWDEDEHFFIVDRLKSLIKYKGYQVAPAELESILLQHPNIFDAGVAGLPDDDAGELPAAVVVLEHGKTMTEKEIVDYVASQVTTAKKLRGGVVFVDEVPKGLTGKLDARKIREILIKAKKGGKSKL
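Purified 10nM P. pyralis luciferase with 10uM D-luciferin and 10uM ATP in 50mM Tris acetate pH 7.5, 10mM Mg acetate, 0.01% Tween-20, 0.05% BSA. qHTS titration; luminescence read by CCD imager.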
NPR1 antag cnf: confirmation of human Npr1 natriuretic peptide receptor antagonists | shares compounds with NPR1 antag | HEK293 hNpr1 cGMP GloSensor luminescence, ANP-stimulated | Potency, µM (doses to about 57.6 µM), inactives show top-dose activity change, negative = inhibition, actives largely listed as inhibitors | hit rate 76% among 1,400; calls by dose curve; further: nearly all actives have a fitted effect of over 70% in size
Npr2 selectivity: hNpr2 antagonism, selectivity versus Npr1; hit rate 67% among 1,400; Potency, µM (doses to about 57.6 µM), inactives show top-dose activity change, negative = inhibition, hits mostly inhibitors; HEK293 hNpr2 GloSensor cGMP luminescence, CNP-stimulated; shares compounds with NPR1 antag; calls by dose curve; further: nearly all actives have a fitted effect of over 70% in size
FLuc counter: counter-screen for Npr1 antagonists: firefly luciferase inhibitors; shares compounds with NPR1 antag; purified FLuc enzyme, luminescence, Km substrate; Potency, µM (titrated, usually from 57.6 µM), for the others: at the top dose activity change, negative = inhibition, usual class: inhibitors; hit rate 0.7% among 1,400; further: series mostly up to about 58 µM; 0% is about no effect
GloSensor ctrl: counter-screen for Npr1 antagonists: GloSensor control cell line. shares compounds with NPR1 antag. HEK293 GloSensor cGMP, SNP-stimulated, luminescence. Potency, µM (series often up to 57.6 µM), for inactives: at the highest dose activity change, negative = inhibition, actives largely listed as inhibitors. hit rate 69% among 1,400. AID 1347051; calls by dose curve; further: on the % scale 0 is the no-effect control and ±100 the full control effect; nearly all actives have a fitted effect of over 70% in size
* marks the source's active call; other numbers are inactive results; i = inactive; u = inconclusive; x = no result given; [ ] = dose if it differs, or a comment. Compounds with a hit are over-represented: about 11% of the library has one in this group of screens. Unless noted, the call rests on the fitted dose curve; in most records, active means well fitted curve in the direction sought with a large enough effect; inconclusive means small, poorly fitted or top-dose-only effect, or another doubt; inactive means no such curve, though single readings can be large; an effect the other way counts as inactive or inconclusive. Potency means the concentration at half of the fitted maximal effect.

SMILES | NIH3T3 tox | HEK cytotox | NPR1 antag | Luciferase inh | NPR1 antag cnf | Npr2 selectivity | FLuc counter | GloSensor ctrl
COc1ccc(-c2cc3c(cn2)CN(C)CCN3)cc1OC | u | -43%[172 µM] | -11%[70.6 µM] | u | x | x | x | x
COc1ccc(CC(=O)N2CCN(CCn3nc4n(c3=O)CCCC4)CC2)cc1 | -13% | -1% | x | x | x | x | x | x
Cn1nc(-c2ccccc2)cc1[C@H]1CN2CC[C@H]1C[C@@H]2CNS(=O)(=O)c1cccs1 | u | u | -16%[70.6 µM] | i | x | x | x | x
CC(C)CC(=O)N1[C@H]2CC[C@@H]1c1cnc(-c3ccc(F)cc3)nc1C2 | u | 20µM* | 13µM* | i | 24µM* | 24µM* | 3% | 19µM*
CCn1nccc1C(=O)N1[C@H]2CC[C@@H]1c1cnc(-c3ccc(F)cc3)nc1C2 | u | u | 6.3µM* | i | 11µM* | 12µM* | 2% | 11µM*
CC(C)C(=O)N1[C@H]2CC[C@@H]1c1cnc(-c3ccc(F)cc3)nc1C2 | -28% | u | 22µM* | i | 19µM* | 22µM* | 1% | 19µM*
CCOC(=O)[C@H]1CN(C(=O)OCc2ccccc2)[C@]2(C)C(=O)N(C)c3ccccc3[C@H]12 | -20%[46.1 µM] | u | x | x | x | x | x | x
O=C(C1CCCC1)N1[C@H]2CC[C@@H]1c1cnc(-c3ccc(F)cc3)nc1C2 | -11% | 16µM* | 10µM* | i | 8.6µM* | 12µM* | -1% | 8.6µM*
CCOC(=O)[C@H]1CN(C(=O)/C=C/c2ccccc2)[C@]2(C)C(=O)N(C)c3ccccc3[C@H]12 | -20%[46.1 µM] | u | x | x | x | x | x | x
